# Source: PubChem BioAssay (NCATS)
# Records with an inconclusive call do not appear. Activity calls are given as the source filed them. Calls come from the whole dose curve.
# Assay: qHTS Assay for Lipid Storage Modulators (AID 1519); for activity change, negative = inhibition: % is set by controls: 0 for no effect and ±100 for the full control effect
# Details: Drosophila S3 cells, BODIPY lipid droplet/cell ratio, laser cytometry, cells loaded with oleic acid
# Description: NIH Molecular Libraries Probe Production Centers Network [MLPCN]
# NIH Chemical Genomics Center [NCGC]
# Assay Submitter (PI): Beller, Mathias; Max-Planck-Institut fur Biophysikalische Chemie
# NCGC Assay Overview: Storing lipids as a reservoir for energy or the anabolism of elementary metabolites is a common feature of probably all cells and is conserved from bacteria to humans. The universal cellular lipid storage organelle is the so-called lipid storage droplet (LD). Although ubiquitous, LDs share a simple structure composed of a hydrophobic core that harbors the storage lipids, which is shielded by a droplet-specific phospholipid monolayer to which proteins are attached. The current model of LD biogenesis involves an incorporation of the lipid core into the membrane leaflets of the endoplasmic reticulum (ER) followed by a subsequent budding-like maturation of a LD, which ultimately pinches off. Once released, LD volume can increase by localized lipogenesis or fusion of existing droplets. Storage lipids are re-mobilized enzymatically by lipase activity. Lipase regulation in the adipocyte is heavily studied and involves multiple components including catecholamine signaling, the LD-associated proteins Perilipin and comparative gene identification-58 (CGI-58) and at least two lipases named hormone sensitive lipase (HSL) and adipocyte triglyceride lipase (ATGL). LD regulation outside of the adipocyte is poorly understood and only few components are known. However, there is an urgent need to learn more about ectopic fat depots as mislocalized storage of lipids, for example in the liver or muscle, is an eminent health problem associated with insulin resistance or the metabolic syndrome. We developed a laser-scanning cytometer assay to enable 1,536-well screening and combined the results of the small molecules screen with an RNAi database based on lipid storage.
# NCGC Assay Protocol Summary:
# We dispensed 4 uL of cells at 1.25 x 10^6 cells/mL into LoBase Aurora COC 1,536-well plates (black walled, clear bottom) with a bottle-valve solenoid-based dispenser (Aurora) to obtain 5,000 cells/well. Triacsin C (Sigma-Aldrich T-4540), an inhibitor of long-chain fatty acyl CoA synthetase that blocks synthesis of triglycerides, was used as a positive control for lipid under-storage. A total of 23 nL of compound solution of different concentrations were transferred to the assay plates using a Kalypsys pin tool equipped with a 1,536-pin array containing 10-nL slotted pins (FP1S10, 0.457-mm diameter, 50.8 mm long; V&P Scientific). One microliter of oleic acid (400 uM) was added, and the plate was lidded with stainless steel rubber gasket lined lids containing pinholes. […] Fluorescence was detected by excitation of the fluorophores with a 488-nm laser on an Acumen Explorer (TTP Lab Tech). The total intensity in channel 1 (500-530 nm) reflected lipid droplet accumulation. […] The ratio of the total intensity in PMT channel 1 over total intensity of channel 3 was also calculated. Percent activity was computed relative to an internal control (100% inhibited lipid droplet deposition due to the presence of 20 uM Triacsin C), which was added to 32 wells/plate.
# [1] = measured here: cell count channel max response
# [2] = measured here: lipid channel max response
Structure (SMILES),"activity change, negative = inhibition (at 25.7 µM (top of the series))",max response [1],max response [2],"activity change, negative = inhibition (at 57.5 µM (top of the series))"
NC[C@@H](CC(=O)O)c1ccc(Cl)cc1,0.101% (inactive),11.7%,10.6%,
CC(=O)N1CC[N+](C)(C)CC1,,-4.3%,-0.222%,2.08% (inactive)
c1ccc(C[C@@H](c2ccccc2)N2CCCCC2)cc1,,-11.4%,-18.1%,-5.07% (inactive)
CCN(CC)CCO[C@H]1CC[C@@]2(C)C(=CC[C@@H]3[C@H]2CC[C@]2(C)C(=O)CC[C@H]32)C1,,16%,11.9%,-3.37% (inactive)
O=c1c(O)c(-c2ccc(O)c(O)c2)oc2c(O)c(O)cc(O)c12,,-1.92%,12.9%,10.8% (inactive)
CCCN[C@@H]1CCc2c(OC)cccc2[C@@H]1C,,-20.9%,-24%,-0.687% (inactive)
C/C=C1/CN2CC[C@]34C(=C(C=O)[C@H]1C[C@@H]23)Nc1ccccc14,,7.61%,5.28%,-2.11% (inactive)
CC(C)(C)NC[C@@H](O)COc1cccc2[nH]c(C#N)cc12,,-20.5%,-17.5%,2.4% (inactive)
C[N+]1(C)CCc2cc3c(cc2C1C1OC(=O)c2c1ccc1c2OCO1)OCO3 (configuration not stated),,1.78%,1.49%,2.12% (inactive)
Cc1o[nH]c(=O)c1C[C@@H](N)C(=O)O,,-0.22%,0.175%,-2.31% (inactive)
CCCN1C[C@H](C)N([C@H](c2ccc(C(=O)N(CC)CC)cc2)c2cccc(OC)c2)C[C@H]1C,,26.5%,30.1%,9.16% (inactive)
C[C@@H](Cc1ccc(OCC(=O)O)cc1)NC[C@H](O)c1cccc(Cl)c1,,11.5%,8.85%,-1.87% (inactive)
N[C@@H](CCCCP(=O)(O)O)C(=O)O,,-29.3%,-29%,0.372% (inactive)
CC[N+](CC)(CCCNC1=CC(=O)C(NCCC[N+](CC)(CC)Cc2ccccc2)=CC1=O)Cc1ccccc1,,-5.38%,-3.95%,3.42% (inactive)
